# According to the supplement of paper PMC11738630:
# Tested on: Salmonella enterica serovar Typhimurium 14028s
# Assay: approximate change in surviving CFU after surface colonization relative to water-only control (log10 CFU/mL change); higher = more surviving bacteria (less inhibition of surface colonization)
# Conditions: not stated (Biolog proprietary concentration), surface: plastic 96-well plate, 20-24 h at 25 °C
smiles,measurement,setting,value
C=C(CC(=O)O)C(=O)O [Itaconic Acid],approximate change in surviving CFU (log10),"Biolog plate: PM2, Biolog well: E11",-3.95
O=C(O)[C@@H]1C[C@@H](O)CN1 [Hydroxy-L-Proline],approximate change in surviving CFU (log10),"Biolog plate: PM2, Biolog well: G8",0.622
"CC(=O)C(C)=O [2,3-Butanedione]",approximate change in surviving CFU (log10),"Biolog plate: PM2, Biolog well: H11",-1.61
NCCCC[C@@H](N)C(=O)O [D-Lysine],approximate change in surviving CFU (log10),"Biolog plate: PM3, Biolog well: C7",-0.107
"CC(O)C(N)=O (racemic) [D,L-Lactamide]",approximate change in surviving CFU (log10),"Biolog plate: PM3, Biolog well: E7",-1.78
N[C@@H]1C(O)O[C@H](CO)[C@@H](O)[C@@H]1O (stereo partly drawn) [D-Mannosamine],approximate change in surviving CFU (log10),"Biolog plate: PM3, Biolog well: E10",-1.09
Cc1c[nH]c(=O)[nH]c1=O [Thymine],approximate change in surviving CFU (log10),"Biolog plate: PM3, Biolog well: F8",-0.58
O=c1cc[nH]c(=O)[nH]1 [Uracil],approximate change in surviving CFU (log10),"Biolog plate: PM3, Biolog well: F10",1.14
NC(=O)NC1NC(=O)NC1=O (stereo not given) [Allantoin],approximate change in surviving CFU (log10),"Biolog plate: PM3, Biolog well: G5",0.258
C[C@H](N)C(=O)NCC(=O)O,approximate change in surviving CFU (log10),"Biolog plate: PM3, Biolog well: H4",-0.322
C[C@H](N)C(=O)N[C@@H](Cc1cnc[nH]1)C(=O)O,approximate change in surviving CFU (log10),"Biolog plate: PM3, Biolog well: H5",-0.258
C[C@H](N)C(=O)N[C@H](C(=O)O)[C@@H](C)O,approximate change in surviving CFU (log10),"Biolog plate: PM3, Biolog well: H7",-0.0215
NCC(=O)N[C@@H](CC(N)=O)C(=O)O,approximate change in surviving CFU (log10),"Biolog plate: PM3, Biolog well: H8",0.107
NCC(=O)N[C@@H](CCC(N)=O)C(=O)O,approximate change in surviving CFU (log10),"Biolog plate: PM3, Biolog well: H9",0.129
C[C@H](O)[C@@H](O)[C@@H](O)[C@H](O)C=O [L-Fucose],approximate change in surviving CFU (log10),"Biolog plate: PM1, Biolog well: B4",1.33
"O=C(O)CC(O)C(=O)O (racemic) [D,L-Malic Acid]",approximate change in surviving CFU (log10),"Biolog plate: PM1, Biolog well: C3",1.05
O[C@@H]1[C@H](O)[C@H](O)CO[C@H]1O [D-Ribose],approximate change in surviving CFU (log10),"Biolog plate: PM1, Biolog well: C4",0.172
O=C(O)/C=C/C(=O)O [Fumaric Acid],approximate change in surviving CFU (log10),"Biolog plate: PM1, Biolog well: F5",0.88
O=C(O)CC(Br)C(=O)O (stereo not given) [Bromo Succinic Acid],approximate change in surviving CFU (log10),"Biolog plate: PM1, Biolog well: F6",-0.901
O=C(O)[C@H]1OC(O)[C@H](O)[C@@H](O)[C@H]1O (stereo partly drawn) [D-Galacturonic Acid],approximate change in surviving CFU (log10),"Biolog plate: PM1, Biolog well: H10",1.09
